Assays:
Assay in all cases: log2 ratio of Biotin-Ahx-Ub-VS probe labelling (fragment/DMSO); higher = less target engagement (more negative = stronger competition), active = hit call of the paper (q ≤ 0.05, log2 ratio ≤ -1)
Conditions in all cases: compound concentration: 200 uM; treatment time: 3 h
USP34 = USP34 (UniProt Q70CQ2)
Outline: (§1)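 The table lists average log2 ratios of fragment over vehicle, from an unpaired t-test on global-median-normalised Spectronaut label-free quantities. Proteins with ≥2 unique peptides were used. Samples were HEK293T lysate (495 µg) treated in triplicate with fragment at 200 µM or vehicle for 3 h, then with Biotin-Ahx-Ub-VS (0.5 µM final) for 1 h, with labelled DUBs NeutrAvidin-enriched and run by diaPASEF LC-MS/MS.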

USP36 = target: T1, USP36 (UniProt Q9P275)
T1 sequence (whole entry): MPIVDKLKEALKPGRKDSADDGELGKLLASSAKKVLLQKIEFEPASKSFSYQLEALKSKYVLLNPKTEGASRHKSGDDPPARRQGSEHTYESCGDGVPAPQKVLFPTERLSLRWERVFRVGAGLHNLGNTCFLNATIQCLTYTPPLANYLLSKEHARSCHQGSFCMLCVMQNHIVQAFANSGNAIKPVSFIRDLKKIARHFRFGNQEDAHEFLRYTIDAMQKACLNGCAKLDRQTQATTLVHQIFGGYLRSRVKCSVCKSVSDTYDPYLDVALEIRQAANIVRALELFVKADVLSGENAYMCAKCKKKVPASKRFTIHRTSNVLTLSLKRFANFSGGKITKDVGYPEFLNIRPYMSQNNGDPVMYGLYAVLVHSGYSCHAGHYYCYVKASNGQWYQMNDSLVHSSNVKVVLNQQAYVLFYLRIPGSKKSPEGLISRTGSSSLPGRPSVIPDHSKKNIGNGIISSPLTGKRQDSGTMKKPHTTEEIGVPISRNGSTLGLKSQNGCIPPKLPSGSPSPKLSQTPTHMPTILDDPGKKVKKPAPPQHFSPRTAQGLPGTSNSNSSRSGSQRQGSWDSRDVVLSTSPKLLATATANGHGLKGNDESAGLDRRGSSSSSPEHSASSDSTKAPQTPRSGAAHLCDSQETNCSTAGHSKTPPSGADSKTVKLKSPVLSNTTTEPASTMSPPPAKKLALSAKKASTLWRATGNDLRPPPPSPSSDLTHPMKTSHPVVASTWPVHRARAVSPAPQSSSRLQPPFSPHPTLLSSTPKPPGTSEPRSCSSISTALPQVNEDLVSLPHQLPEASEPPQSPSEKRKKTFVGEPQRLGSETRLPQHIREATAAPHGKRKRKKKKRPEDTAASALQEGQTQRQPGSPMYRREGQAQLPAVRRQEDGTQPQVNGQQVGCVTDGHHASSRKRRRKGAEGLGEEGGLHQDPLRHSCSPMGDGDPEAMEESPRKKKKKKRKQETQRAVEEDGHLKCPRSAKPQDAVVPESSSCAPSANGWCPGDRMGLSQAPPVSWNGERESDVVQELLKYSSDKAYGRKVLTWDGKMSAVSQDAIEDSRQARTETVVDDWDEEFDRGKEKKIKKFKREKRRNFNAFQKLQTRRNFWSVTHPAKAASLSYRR
Outline: as §1

USP38 = target: T2, USP38 (UniProt Q8NB14)
T2 sequence (whole entry): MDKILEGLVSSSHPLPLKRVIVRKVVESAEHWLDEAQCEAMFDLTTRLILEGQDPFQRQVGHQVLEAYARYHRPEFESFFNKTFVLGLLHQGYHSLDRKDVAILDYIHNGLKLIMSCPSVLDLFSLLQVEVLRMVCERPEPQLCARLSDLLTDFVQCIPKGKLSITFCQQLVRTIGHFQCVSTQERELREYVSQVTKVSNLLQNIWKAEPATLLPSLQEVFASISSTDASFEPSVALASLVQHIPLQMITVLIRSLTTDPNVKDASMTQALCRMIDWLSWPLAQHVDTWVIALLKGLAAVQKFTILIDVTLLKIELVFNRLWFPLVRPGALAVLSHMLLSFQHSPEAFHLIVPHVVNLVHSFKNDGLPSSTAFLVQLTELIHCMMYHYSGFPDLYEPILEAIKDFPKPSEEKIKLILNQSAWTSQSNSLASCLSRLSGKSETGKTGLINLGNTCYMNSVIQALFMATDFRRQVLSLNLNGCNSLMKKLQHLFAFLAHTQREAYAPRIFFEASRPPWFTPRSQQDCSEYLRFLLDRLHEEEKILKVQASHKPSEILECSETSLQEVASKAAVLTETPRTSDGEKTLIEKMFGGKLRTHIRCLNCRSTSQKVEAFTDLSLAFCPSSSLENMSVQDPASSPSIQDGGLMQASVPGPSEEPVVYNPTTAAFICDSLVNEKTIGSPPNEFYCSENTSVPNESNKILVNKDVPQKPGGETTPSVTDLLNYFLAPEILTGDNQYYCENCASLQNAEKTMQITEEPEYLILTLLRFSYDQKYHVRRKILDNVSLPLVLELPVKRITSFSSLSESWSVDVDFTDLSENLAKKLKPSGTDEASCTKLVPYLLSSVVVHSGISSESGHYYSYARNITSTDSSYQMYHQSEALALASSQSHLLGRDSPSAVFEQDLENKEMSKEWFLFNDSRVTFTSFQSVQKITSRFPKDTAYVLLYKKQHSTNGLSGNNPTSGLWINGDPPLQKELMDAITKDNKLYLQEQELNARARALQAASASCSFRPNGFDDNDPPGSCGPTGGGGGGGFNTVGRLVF
Outline: as §1

USP39 = target: T3, USP39 (UniProt Q53GS9)
T3 sequence (whole entry): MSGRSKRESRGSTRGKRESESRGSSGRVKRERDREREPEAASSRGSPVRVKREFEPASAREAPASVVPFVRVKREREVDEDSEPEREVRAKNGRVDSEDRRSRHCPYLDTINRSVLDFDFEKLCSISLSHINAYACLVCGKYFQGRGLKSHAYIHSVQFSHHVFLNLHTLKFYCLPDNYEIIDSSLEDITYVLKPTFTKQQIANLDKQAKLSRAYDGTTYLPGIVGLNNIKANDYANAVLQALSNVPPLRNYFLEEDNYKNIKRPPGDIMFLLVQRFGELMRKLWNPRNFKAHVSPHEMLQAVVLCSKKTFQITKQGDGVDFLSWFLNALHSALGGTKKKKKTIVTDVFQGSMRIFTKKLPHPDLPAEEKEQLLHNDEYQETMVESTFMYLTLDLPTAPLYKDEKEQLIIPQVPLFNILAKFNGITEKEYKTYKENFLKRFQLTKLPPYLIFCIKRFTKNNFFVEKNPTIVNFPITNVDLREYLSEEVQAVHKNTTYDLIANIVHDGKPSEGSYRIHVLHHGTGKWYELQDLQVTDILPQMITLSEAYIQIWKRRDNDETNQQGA
Outline: as §1

USP4 = target: T4, USP4 (UniProt Q13107)
T4 sequence (whole entry): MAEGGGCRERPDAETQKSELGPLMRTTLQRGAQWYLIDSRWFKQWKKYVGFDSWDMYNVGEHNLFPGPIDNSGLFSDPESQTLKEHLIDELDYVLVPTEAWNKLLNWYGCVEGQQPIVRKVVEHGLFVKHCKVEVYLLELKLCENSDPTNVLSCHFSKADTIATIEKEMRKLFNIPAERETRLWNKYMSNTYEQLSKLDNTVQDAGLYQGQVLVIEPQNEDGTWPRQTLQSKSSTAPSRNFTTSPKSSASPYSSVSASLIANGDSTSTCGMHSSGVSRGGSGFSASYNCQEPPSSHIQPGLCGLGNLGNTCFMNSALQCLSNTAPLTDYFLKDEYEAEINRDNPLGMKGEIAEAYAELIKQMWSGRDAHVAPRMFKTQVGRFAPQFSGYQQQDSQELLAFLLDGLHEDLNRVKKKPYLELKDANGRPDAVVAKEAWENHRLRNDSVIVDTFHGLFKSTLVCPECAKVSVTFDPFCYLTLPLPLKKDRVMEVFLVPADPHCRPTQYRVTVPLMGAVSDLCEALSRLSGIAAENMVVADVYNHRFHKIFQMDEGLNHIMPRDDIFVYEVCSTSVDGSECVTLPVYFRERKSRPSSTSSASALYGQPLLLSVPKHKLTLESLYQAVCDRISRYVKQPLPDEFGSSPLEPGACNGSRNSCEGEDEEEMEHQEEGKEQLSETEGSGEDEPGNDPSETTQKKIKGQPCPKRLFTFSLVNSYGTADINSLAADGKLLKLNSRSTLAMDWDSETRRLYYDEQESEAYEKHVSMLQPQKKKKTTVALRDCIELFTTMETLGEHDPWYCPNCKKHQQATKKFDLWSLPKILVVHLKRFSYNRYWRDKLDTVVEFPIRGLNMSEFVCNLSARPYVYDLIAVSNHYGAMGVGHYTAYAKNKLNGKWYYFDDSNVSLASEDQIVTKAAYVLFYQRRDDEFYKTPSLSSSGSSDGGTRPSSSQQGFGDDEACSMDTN
Outline: as §1

Measured: log2 ratio of Biotin-Ahx-Ub-VS probe labelling

Chain of USP34 (Q70CQ2 whole entry, the tested form may be a part): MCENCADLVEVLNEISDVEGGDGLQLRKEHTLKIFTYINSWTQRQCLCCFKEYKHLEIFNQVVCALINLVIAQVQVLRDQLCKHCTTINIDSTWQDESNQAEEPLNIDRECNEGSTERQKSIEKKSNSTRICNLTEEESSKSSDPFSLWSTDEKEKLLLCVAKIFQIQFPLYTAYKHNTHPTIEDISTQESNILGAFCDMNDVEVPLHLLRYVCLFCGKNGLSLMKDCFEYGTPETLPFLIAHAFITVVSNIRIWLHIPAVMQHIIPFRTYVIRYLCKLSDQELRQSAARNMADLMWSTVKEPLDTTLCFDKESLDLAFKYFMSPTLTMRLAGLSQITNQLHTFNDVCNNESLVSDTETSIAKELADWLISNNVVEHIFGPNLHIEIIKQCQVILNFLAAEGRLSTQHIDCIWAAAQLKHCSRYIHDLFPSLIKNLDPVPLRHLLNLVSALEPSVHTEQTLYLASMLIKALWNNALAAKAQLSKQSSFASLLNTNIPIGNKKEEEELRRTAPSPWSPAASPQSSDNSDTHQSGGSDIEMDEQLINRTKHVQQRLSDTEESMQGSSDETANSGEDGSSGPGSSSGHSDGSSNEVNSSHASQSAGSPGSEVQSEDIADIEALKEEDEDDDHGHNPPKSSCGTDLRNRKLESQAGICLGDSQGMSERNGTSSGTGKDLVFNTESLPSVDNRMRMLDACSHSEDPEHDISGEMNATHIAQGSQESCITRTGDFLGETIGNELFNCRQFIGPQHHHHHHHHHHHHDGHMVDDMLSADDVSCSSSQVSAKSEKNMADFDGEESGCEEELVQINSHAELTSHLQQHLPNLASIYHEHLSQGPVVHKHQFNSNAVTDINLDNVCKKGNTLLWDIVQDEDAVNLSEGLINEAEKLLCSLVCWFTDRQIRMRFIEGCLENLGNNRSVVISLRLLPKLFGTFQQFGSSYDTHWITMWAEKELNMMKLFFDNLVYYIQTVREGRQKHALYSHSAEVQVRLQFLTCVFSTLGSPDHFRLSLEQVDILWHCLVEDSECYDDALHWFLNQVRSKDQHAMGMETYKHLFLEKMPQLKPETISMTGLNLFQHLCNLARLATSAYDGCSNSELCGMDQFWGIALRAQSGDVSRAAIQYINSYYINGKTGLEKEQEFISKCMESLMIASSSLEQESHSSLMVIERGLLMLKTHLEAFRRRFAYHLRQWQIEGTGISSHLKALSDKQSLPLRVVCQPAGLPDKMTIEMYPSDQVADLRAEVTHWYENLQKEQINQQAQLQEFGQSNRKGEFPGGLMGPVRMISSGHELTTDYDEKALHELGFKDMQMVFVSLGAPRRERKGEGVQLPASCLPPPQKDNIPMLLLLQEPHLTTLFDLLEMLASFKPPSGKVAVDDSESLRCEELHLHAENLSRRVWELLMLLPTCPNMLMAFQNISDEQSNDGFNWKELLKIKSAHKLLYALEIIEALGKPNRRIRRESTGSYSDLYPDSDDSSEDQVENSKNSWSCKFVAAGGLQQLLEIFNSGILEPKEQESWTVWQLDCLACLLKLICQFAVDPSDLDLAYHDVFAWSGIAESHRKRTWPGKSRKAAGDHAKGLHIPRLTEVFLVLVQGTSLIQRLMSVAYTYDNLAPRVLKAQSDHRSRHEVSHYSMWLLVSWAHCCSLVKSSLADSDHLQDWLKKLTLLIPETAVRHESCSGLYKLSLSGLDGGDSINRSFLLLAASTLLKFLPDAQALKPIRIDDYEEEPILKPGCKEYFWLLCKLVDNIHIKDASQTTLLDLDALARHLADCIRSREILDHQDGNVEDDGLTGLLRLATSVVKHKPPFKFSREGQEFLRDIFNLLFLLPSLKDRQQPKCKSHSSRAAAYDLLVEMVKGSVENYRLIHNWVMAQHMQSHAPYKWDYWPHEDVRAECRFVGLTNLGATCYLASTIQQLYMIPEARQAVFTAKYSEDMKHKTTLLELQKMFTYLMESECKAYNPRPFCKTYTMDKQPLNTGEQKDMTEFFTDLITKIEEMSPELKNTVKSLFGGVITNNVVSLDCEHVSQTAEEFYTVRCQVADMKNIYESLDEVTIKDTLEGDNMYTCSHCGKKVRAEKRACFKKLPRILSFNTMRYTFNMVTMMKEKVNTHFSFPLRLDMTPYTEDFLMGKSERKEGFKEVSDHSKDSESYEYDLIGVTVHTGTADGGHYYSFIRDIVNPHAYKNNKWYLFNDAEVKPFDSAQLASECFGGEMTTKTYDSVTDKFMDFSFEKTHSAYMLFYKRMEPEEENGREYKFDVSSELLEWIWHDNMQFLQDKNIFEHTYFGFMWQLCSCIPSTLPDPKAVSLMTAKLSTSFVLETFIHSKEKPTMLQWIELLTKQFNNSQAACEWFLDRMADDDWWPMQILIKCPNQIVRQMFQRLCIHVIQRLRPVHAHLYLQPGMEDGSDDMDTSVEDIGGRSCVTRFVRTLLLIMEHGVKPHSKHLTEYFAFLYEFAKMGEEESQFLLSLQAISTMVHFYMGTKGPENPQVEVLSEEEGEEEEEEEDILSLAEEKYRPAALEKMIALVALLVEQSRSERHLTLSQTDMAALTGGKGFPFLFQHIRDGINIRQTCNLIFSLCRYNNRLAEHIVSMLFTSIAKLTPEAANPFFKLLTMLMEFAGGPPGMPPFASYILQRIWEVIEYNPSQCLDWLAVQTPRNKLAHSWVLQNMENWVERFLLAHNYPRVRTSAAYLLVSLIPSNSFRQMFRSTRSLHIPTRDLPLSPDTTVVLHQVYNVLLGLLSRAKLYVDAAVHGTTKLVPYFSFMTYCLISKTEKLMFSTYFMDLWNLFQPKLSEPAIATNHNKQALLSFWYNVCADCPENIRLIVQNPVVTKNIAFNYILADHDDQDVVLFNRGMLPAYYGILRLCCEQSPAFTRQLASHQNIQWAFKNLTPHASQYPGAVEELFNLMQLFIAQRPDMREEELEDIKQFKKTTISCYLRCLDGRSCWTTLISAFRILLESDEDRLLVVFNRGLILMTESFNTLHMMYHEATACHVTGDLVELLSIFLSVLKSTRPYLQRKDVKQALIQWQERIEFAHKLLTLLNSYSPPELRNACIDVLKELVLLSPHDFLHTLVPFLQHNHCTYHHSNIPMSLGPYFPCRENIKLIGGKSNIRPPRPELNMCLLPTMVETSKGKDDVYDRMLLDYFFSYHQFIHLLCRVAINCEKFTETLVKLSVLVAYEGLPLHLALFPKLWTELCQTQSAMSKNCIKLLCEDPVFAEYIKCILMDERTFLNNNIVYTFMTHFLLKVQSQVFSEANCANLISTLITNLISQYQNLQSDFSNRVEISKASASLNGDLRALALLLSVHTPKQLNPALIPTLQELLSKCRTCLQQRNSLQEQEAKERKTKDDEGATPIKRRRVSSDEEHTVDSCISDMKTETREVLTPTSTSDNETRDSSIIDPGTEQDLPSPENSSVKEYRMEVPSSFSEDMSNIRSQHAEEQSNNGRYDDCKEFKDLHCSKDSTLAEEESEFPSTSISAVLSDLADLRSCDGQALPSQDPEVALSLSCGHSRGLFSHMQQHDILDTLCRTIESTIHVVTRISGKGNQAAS

COc1ccc(C2CCCN2C(=O)CCl)c(OC)c1 (stereo not given)
inactive: USP34 -0.0529 | USP36 -0.129 | USP38 -0.231 | USP39 0.128 | USP4 -0.347

Reference: the supplement of paper PMC11732987, “Enantioselective OTUD7B fragment discovery through chemoproteomics screening and high-throughput optimisation” (Communications Chemistry, 2025)
